# Assay results from PubChem BioAssay (NCI).
# About 83,000 compounds went through this panel and 20% of them were active in at least one assay; those are over-represented in the sample as a whole.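 Percent growth is the endpoint: 0 to 100 indicates growth inhibition (40 means 60% inhibition), 0 means no net growth, and negative values indicate cell death.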 A number with no mark means an inactive call. Calls of active or inactive are those of the source. Rule for the calls: active = growth percent below 10; inactive = the rest.
# Tests used:
# Assay in all cases: NCI-60 one-dose screen, 48 h (100 = growth as untreated, 0 = no growth, -100 = all killed)
# Conditions in all cases: 10 µM unless noted
# [1] = system: DU-145 prostate
# [2] = system: K-562 leukemia
# [3] = system: MALME-3M melanoma
# [4] = system: MDA-MB-231 breast
# [5] = system: RXF 393 renal
# [6] = system: SF-268 CNS
# [7] = system: SF-295 CNS
# [8] = system: SF-539 CNS
# [9] = system: UACC-257 melanoma
# [10] = system: M14 melanoma
# [11] = system: HCT-15 colon
# [12] = system: HT29 colon
# [13] = system: SNB-75 CNS
# [14] = system: SNB-19 CNS
# [15] = system: U251 CNS
# [16] = system: PC-3 prostate
# [17] = system: SK-MEL-5 melanoma
# [18] = system: UACC-62 melanoma
# [19] = system: LOX IMVI melanoma
# [20] = system: SK-MEL-28 melanoma
SMILES,growth [1],growth [2],growth [3],growth [4],growth [5],growth [6],growth [7],growth [8],growth [9],growth [10],growth [11],growth [12],growth [13],growth [14],growth [15],growth [16],growth [17],growth [18],growth [19],growth [20]
CCCC[N+]1(C)CCN=C1Cc1ccccc1 (stereo not given),106%,84.6%,98.2%,109%,100%,97.7%,97.4%,96.2%,93.7%,106%,103%,89.3%,99.6%,104%,95.8%,87.2%,97.8%,96.7%,99.8%,110%
CS(=O)(=O)c1ccc(/C(=N/NC(N)=S)c2ccc(F)cc2)cc1,108%,85.1%,104%,107%,85.1%,98.8%,106%,102%,102%,104%,98.4%,107%,93.1%,99.9%,107%,103%,102%,101%,101%,114%
Cc1[nH]c(C2CC(c3ccc(C(F)(F)F)c(F)c3)=NN2C)c(C)c1C(=O)NCC(F)(F)F (stereo not given),96.3%,85.6%,93.8%,85.4%,93.7%,92.4%,94.9%,96.7%,97.9%,115%,92.2%,102%,96.9%,91.9%,96.8%,98.1%,93.6%,82.3%,93.1%,101%
O=C(O)/C=C/c1cn(-c2ccccc2)nc1-c1ccc(F)cc1,115%,100%,105%,95%,113%,83.7%,87.7%,92.6%,80.7%,90%,101%,107%,87.9%,92.2%,96.2%,84.4%,93.9%,88.3%,95.2%,104%
COC(=O)[C@@H](Cc1c[nH]c2ccccc12)NC(=O)[C@H](Cc1ccccc1)NCc1ccncc1,108%,102%,86.5%,93.2%,103%,96.9%,106%,103%,79.4%,103%,110%,87.5%,93%,93.3%,92.7%,78.5%,102%,95.3%,95%,122%
Cc1ccc(S(=O)(=O)N(CCC(=O)O)c2ccccc2)cc1,111%,93.4%,142%,114%,152%,102%,111%,99.1%,102%,107%,102%,110%,118%,109%,102%,101%,112%,104%,97.3%,119%
COc1ccc(-c2cn(Cc3ccc4c(Br)cc(Br)c(O)c4n3)nn2)cc1,89.7%,39.1%,82.7%,93.9%,91.8%,91.3%,104%,101%,87.9%,83.3%,39.3%,89.5%,71.6%,96.9%,97.3%,91.4%,98.6%,95.6%,49.4%,96.3%
CCN(CC)CCN1C(=O)c2c(c(C)c3c(oc4cc(OC)ccc43)c2C)C1=O,75.1%,-29.2% (active),102%,58.4%,73.1%,89.6%,89.4%,70.6%,127%,98.9%,101%,96.8%,77.2%,87.6%,55.5%,92%,95.8%,102%,83.1%,76.1%
O=C1/C(=C/c2cccc(Br)c2)COc2ccc(O)c(O)c21,-7.02% (active),10.3%,-44.9% (active),-26.7% (active),-56.5% (active),-23.9% (active),34.8%,-85.4% (active),10.9%,-5.09% (active),-7.69% (active),2.91% (active),15.1%,1.36% (active),-85.3% (active),-35.1% (active),23.3%,-72.2% (active),-90.8% (active),-17.2% (active)
CCOC(=O)C1=C(c2ccccc2)N=C2SC=C(c3cccc([N+](=O)[O-])c3)N2C1c1ccc(O)cc1 (stereo not given),102%,112%,96.7%,93.2%,89.1%,94.3%,101%,98.8%,96.1%,101%,97.7%,105%,91.4%,97%,96.6%,94.8%,97.7%,92.7%,95.4%,104%
C#CCOc1cccc(Nc2ncnc3c(NC(=O)CCl)cccc23)c1,58.9%,-21.7% (active),-74.7% (active),-25.6% (active),56.2%,3.94% (active),95.6%,-91.3% (active),56.9%,5.19% (active),-37.9% (active),-77.1% (active),74.8%,20.1%,-69.2% (active),2.88% (active),-89.2% (active),21.8%,-79.7% (active),75%
Cc1nc2sc(C(=O)Nc3ccccc3)c(N)c2cc1C(O)c1ccccc1 (stereo not given),18.1%,7.04% (active),60.8%,16.7%,40%,47.9%,4.69% (active),-5.44% (active),72.5%,20.3%,9.11% (active),11.9%,36.9%,23.5%,16.9%,21.6%,4.19% (active),34.6%,26.9%,65.7%
COc1ccc(-c2nc3cc(C(=O)NC4CCCCC4)ccc3n2C2CCCCC2)cc1,99.7%,49.5%,95.8%,101%,100%,91.7%,78.3%,88%,104%,88.7%,21.5%,38.3%,91.6%,109%,91.5%,95.8%,65.3%,95.3%,76.9%,100%
O=C1c2ccccc2-c2c1c1ccncc1c(=O)n2CCCn1ccnc1,58.6%,20.5%,98%,73.8%,55.6%,38.7%,56.2%,31.6%,93.5%,63.3%,40.8%,21%,50.3%,41.5%,20.4%,38%,28.5%,39.7%,6.42% (active),88.3%
CN(C)CCOc1nc2c3cc([N+](=O)[O-])ccc3nn2c2ccccc12,32.2%,26.3%,52.4%,66.4%,24.3%,56.6%,9.28% (active),51.6%,78.9%,47.3%,25.9%,26.1%,77.1%,19.5%,21%,47.1%,45.6%,41.8%,20.2%,93.7%
Fc1ccc(/C=C/c2cc(/C=C/c3ccc(F)cc3)n(-c3cc(F)cc(F)c3)n2)cc1,99.9%,66.4%,98.1%,101%,112%,102%,93.5%,103%,106%,87.7%,103%,78.7%,91%,105%,117%,76.4%,100%,85.7%,102%,101%

SMILES,growth [1],growth [2],growth [3],growth [4],growth [5],growth [6],growth [7],growth [8],growth [9],growth [10],growth [11],growth [12],growth [13],growth [14],growth [15],growth [16],growth [17],growth [18],growth [19],growth [20]
CCN1C(=O)N(CC)C2C1NN=c1s/c(=C\c3ccccc3)c(=O)n12 (stereo not given),5.47% (active),8.79% (active),41.1%,2.86% (active),32%,54.8%,5.04% (active),-12.5% (active),45.8%,8.9% (active),11%,3.09% (active),20.8%,27.1%,8.08% (active),23.9%,-9.58% (active),24.3%,15.9%,60.6%
O=c1cc(-c2nccc3c2[nH]c2ccccc23)c2cc(Cl)ccc2o1,79.8%,15.1%,49.8%,62.5%,82.2%,54.6%,13.9%,17.6%,35.4%,17.3%,24.3%,7.6% (active),39.8%,43.7%,29.6%,30.7%,32.1%,45.5%,50.1%,64.6%
CCOC(=O)C1=C(C)N(C)C(=O)N(C)C1c1ccccc1 (stereo not given),107%,82.2%,87.2%,97.3%,105%,108%,90.6%,91.4%,92.5%,94.2%,102%,97.8%,79.2%,93.8%,99.3%,92.7%,93.3%,86.7%,96.1%,124%
O=C(NC1CCCCCC1)c1ccc2c(=O)n3c(nc2c1)CCCCC3,94.3%,89%,91.1%,100%,105%,110%,116%,89.2%,112%,110%,80.4%,87.3%,62.9%,102%,99.7%,92.2%,94.9%,93.6%,96.1%,108%
CCCN1C2CCC1/C(=C\c1ccc(OC)cc1)C(=O)/C2=C/c1ccc(OC)cc1,90%,35.6%,57.5%,74.9%,92.4%,83.9%,76.7%,105%,44.4%,62.1%,71.1%,58%,84.9%,86.7%,70.3%,64%,64.1%,49.7%,74.8%,82.7%
CCCN1C(=O)N(CCC)C2C1NC(=S)N2/N=C/C=C/c1ccccc1OC (stereo not given),14.2%,12.6%,40.4%,23.9%,-29.8% (active),62.9%,10.9%,-30.6% (active),60.5%,-0.388% (active),19.3%,2.43% (active),-17.4% (active),24.6%,11.9%,28.7%,26.9%,28.5%,41%,50%
C[C@H]1c2ccccc2CN1CCCOc1cc2c(cc1OCC1CC1)C1(CCCC1)C(N)=N2,75.6%,2.69% (active),-84.7% (active),34.5%,34.2%,70.6%,55.3%,48.1%,-68.1% (active),-70.4% (active),2.62% (active),2.94% (active),74.9%,83.9%,48.7%,44.6%,-84.6% (active),57.4%,-70.2% (active),-61% (active)
CCOC(=O)c1cc(C(=O)c2cc(OC)cc(OC)c2)n2ncccc12,37.4%,17.8%,47.1%,54.5%,35.9%,44.3%,28.2%,20%,37.6%,-15.7% (active),21.5%,7.23% (active),23.5%,47.1%,24.7%,36.2%,26%,26.2%,39.7%,71.2%
C=C(C)[C@@H]1CC[C@]2(C(=O)NC(C)=O)CC[C@]3(C)[C@H](CC[C@@H]4[C@@]5(C)CCCNC(C)(C)[C@@H]5CC[C@]43C)[C@@H]12,24.8%,3% (active),-83.3% (active),23.7%,25.2%,60.5%,77.6%,-79.6% (active),-64.5% (active),-65.3% (active),-33.2% (active),-5.24% (active),52%,58.3%,-41.6% (active),27.4%,-94.5% (active),81.6%,-81.8% (active),-88.4% (active)
CCCc1cc(CCC)n2nc(N)nc2n1,117%,121%,116%,125%,102%,110%,96.4%,112%,118%,111%,107%,108%,95.6%,113%,110%,96.9%,107%,111%,105%,105%
CC/C(=C(/c1ccc(Cl)cc1)c1ccc(OCCCN(C)C)cc1)c1ccc(OC)cc1,85.7%,-27.4% (active),74.1%,76.3%,53.1%,84.2%,88.5%,82.8%,84.7%,32.8%,12.8%,1.68% (active),81%,82.8%,6.12% (active),49.3%,63.4%,104%,16.6%,76.6%
N#C/C(=C/C=C/c1ccccc1)S(=O)c1ccccc1 (stereo not given),-89.5% (active),5.48% (active),-30.2% (active),-54.2% (active),-84% (active),-31.3% (active),-28.8% (active),-74.5% (active),-33.9% (active),-55.5% (active),-9.4% (active),-6% (active),20.8%,-5.13% (active),-81.5% (active),-34.1% (active),-84.7% (active),-57% (active),-80.7% (active),-67.9% (active)
COC(=O)c1c(C(=O)OC)c2ccc3c4ncccc4ccc3n2c1C(=O)c1ccc(C)cc1,98.7%,85.8%,89.7%,84.1%,106%,98.5%,87.7%,97.6%,95.2%,90.1%,91.1%,95.1%,95.2%,98.1%,98.9%,86.6%,83.7%,84.8%,88%,95.1%
COc1cc(/C=N/NC(=O)c2ccc3nc(-c4ccc(Cl)cc4)[nH]c3c2)cc(OC)c1OC,97.4%,32.7%,28.4%,103%,36.3%,79.7%,44%,43.8%,54.3%,42%,96%,39.9%,86.6%,71%,53.2%,59.9%,41.9%,28.7%,50.6%,46.5%
COC(=O)[C@H](C)NC(=O)c1ccc(NC(=O)c2[nH]c(C)c(Cl)c2Cl)c(OCCN)c1,104%,66.7%,113%,103%,115%,96.3%,102%,101%,104%,119%,99.9%,109%,98.6%,101%,110%,98.5%,99.2%,103%,96.2%,110%
